The results in this text go back to PubChem BioAssay (NCI).

The nature of experiment [1]: NCI Yeast Anticancer Drug Screen. Data for the rad50 strain (AID 155).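 Also: 0% = growth of vehicle-only cultures of the same strain.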 To be noted: S. cerevisiae rad50 strain growth inhibition, stronger effect = higher value. Put shortly: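 Cells are treated with compound, grown, and their growth is then scored against vehicle-only cultures of the same repair-deficient yeast strain.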
Experiment [2] is described as follows: NCI Yeast Anticancer Drug Screen. Data for the mec2-1 strain (AID 157). To be noted: S. cerevisiae mec2-1 strain, stronger effect = higher value. Put shortly:
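Mutant yeast (mec2-1) grown with compound; growth inhibition relative to vehicle control reported.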

A short description of experiment [3]: NCI Yeast Anticancer Drug Screen. Data for the sgs1 mgt1 strain (AID 161).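 Also: 0% = growth of cultures given vehicle only.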 The following applies: S. cerevisiae sgs1 mgt1 strain, stronger effect = higher value. The gist of the method:
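Percent growth inhibition was derived by comparing compound-exposed mutant yeast with vehicle-exposed cultures. The strain carries alterations in DNA damage repair.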

Experiment [4] in a line: NCI Yeast Anticancer Drug Screen. Data for the cln2 rad14 strain (AID 165).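 Also: 0% = growth equal to vehicle treated cultures.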 The following applies: S. cerevisiae cln2 rad14 strain, stronger effect = higher value. Put shortly: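 Readout is yeast growth inhibition versus vehicle-treated controls, using a strain with cln2 and rad14 alterations exposed to compound.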
A short description of experiment [5]: NCI Yeast Anticancer Drug Screen. Data for the bub3 strain (AID 167). The following applies: S. cerevisiae bub3 mutant strain, stronger effect = higher value. The gist of the method:
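Part of a panel of yeast mutants defective in DNA damage repair or cell cycle regulation. Each strain is grown with compound, and inhibition is calculated relative to solvent-treated cultures.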

Experiment [6] can be described thus: NCI Yeast Anticancer Drug Screen. Data for the mlh1 rad18 strain (AID 175). The following applies: S. cerevisiae mlh1 rad18 strain growth inhibition, stronger effect = higher value. Put shortly: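 Genetically defined yeast (DNA repair-deficient) exposed to compounds; growth inhibition determined relative to vehicle.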
Where [7] appears, read: at 5.0 µM (retest, dose inferred, filed as 0.5).
[8] abbreviates: at 50.0 µM (retest, dose inferred, filed as 5.0).

This is part of a sample that, as a whole, favours compounds with a hit. Of some 79,000 tested, about 15% had one in any assay. Values without a mark were called inactive. Activity calls are given as the source filed them. Rule as the data show it: active = growth inhibition above about 70%; inactive = the rest.

Consider `Cc1ccc(NNC(=O)C(O)C(O)C(O)C(O)CO)cc1` (stereo unspecified), for which the growth inhibition is 98% (active) in experiment [1] (setting [7]); 98% (active) in experiment [1] (setting [8]); -2.2% in experiment [1] (at 50.0 µM); 99% (active) in experiment [2] (setting [7]); 99% (active) in experiment [2] (setting [8]); 2.6% in experiment [2] (at 50.0 µM). The growth inhibition in experiment [3] (setting [7]) is 99% (active); in experiment [3] (setting [8]), 99% (active); in experiment [3] (at 50.0 µM), 7.85%; in experiment [4] (setting [7]) it was 99% (active); in experiment [4] (setting [8]), 99% (active); in experiment [4] (at 50.0 µM), 41.8%. For the same molecule, the growth inhibition was 98% (active) in experiment [5] (setting [7]); 99% (active) in experiment [5] (setting [8]); 8.25% in experiment [5] (at 50.0 µM); 99% (active) in experiment [6] (setting [7]); 99% (active) in experiment [6] (setting [8]); 1.2% in experiment [6] (at 50.0 µM).

As to `OCCN1c2ccccc2Sc2ccc(Cl)cc21`, the growth inhibition in experiment [1] (setting [7]) is -1%; in experiment [1] (setting [8]), 97% (active); in experiment [1] (at 50.0 µM), 89.3% (active); in experiment [2] (setting [7]), -18%; in experiment [2] (setting [8]), 98% (active); in experiment [2] (at 50.0 µM) it was 92% (active). In addition, the growth inhibition was -14% in experiment [3] (setting [7]); 40% in experiment [3] (setting [8]); 90.8% (active) in experiment [3] (at 50.0 µM); 30% in experiment [4] (setting [7]); 98% (active) in experiment [4] (setting [8]); 86.8% (active) in experiment [4] (at 50.0 µM). The growth inhibition in experiment [5] (setting [7]) is 1%; in experiment [5] (setting [8]), 97% (active); in experiment [5] (at 50.0 µM), 91.3% (active); in experiment [6] (setting [7]) it was 12%; in experiment [6] (setting [8]), 98% (active); in experiment [6] (at 50.0 µM), 88.5% (active).

For the molecule `Nc1ccc2c(SCc3ccc([N+](=O)[O-])cc3)c3ccccc3nc2c1`, the growth inhibition was 86% (active) in experiment [1] (setting [7]); 84% (active) in experiment [1] (setting [8]); 73.5% (active) in experiment [1] (at 50.0 µM); 98% (active) in experiment [2] (setting [7]); 94% (active) in experiment [2] (setting [8]); 87.7% (active) in experiment [2] (at 50.0 µM). Further, the growth inhibition in experiment [3] (setting [7]) is 40%; in experiment [3] (setting [8]), 94% (active); in experiment [3] (at 50.0 µM), 88.8% (active); in experiment [4] (setting [7]), 90% (active); in experiment [4] (setting [8]) it was 93% (active); in experiment [4] (at 50.0 µM), 84.5% (active). Also, the growth inhibition in experiment [5] (setting [7]) is 97% (active); in experiment [5] (setting [8]) it was 94% (active); in experiment [5] (at 50.0 µM), 84.2% (active); in experiment [6] (setting [7]), 96% (active); in experiment [6] (setting [8]) it was 93% (active); in experiment [6] (at 50.0 µM) it was 83.9% (active).

On to `Cc1ccc(C(=O)C(F)(F)F)cc1`, for which the growth inhibition was -162% in experiment [1] (setting [7]); -138% in experiment [1] (setting [8]); 4.5% in experiment [1] (at 50.0 µM); -46% in experiment [2] (setting [7]); -51% in experiment [2] (setting [8]); -15.9% in experiment [2] (at 50.0 µM). Further, the growth inhibition is -63% in experiment [3] (setting [7]); -68% in experiment [3] (setting [8]); -10.5% in experiment [3] (at 50.0 µM); -60% in experiment [4] (setting [7]); -78% in experiment [4] (setting [8]); 32.1% in experiment [4] (at 50.0 µM). The growth inhibition in experiment [5] (setting [7]) was -74%; in experiment [5] (setting [8]), -89%; in experiment [5] (at 50.0 µM), -24.1%; in experiment [6] (setting [7]) it was -145%; in experiment [6] (setting [8]), -117%; in experiment [6] (at 50.0 µM), 3.3%.

For the molecule `S=C(N/N=C/c1ccccn1)N1CCCCC1`, the growth inhibition in experiment [1] (setting [7]) was 99% (active); in experiment [1] (setting [8]), 98% (active); in experiment [1] (at 50.0 µM), 89.3% (active); in experiment [2] (setting [7]) it was 97% (active); in experiment [2] (setting [8]), 99% (active); in experiment [2] (at 50.0 µM), 92.4% (active). Also, the growth inhibition in experiment [3] (setting [7]) is 98% (active); in experiment [3] (setting [8]) it was 97% (active); in experiment [3] (at 50.0 µM), 91.8% (active); in experiment [4] (setting [7]), 96% (active); in experiment [4] (setting [8]), 99% (active); in experiment [4] (at 50.0 µM), 93% (active). Further, the growth inhibition is 98% (active) in experiment [5] (setting [7]); 100% (active) in experiment [5] (setting [8]); 92% (active) in experiment [5] (at 50.0 µM); 98% (active) in experiment [6] (setting [7]); 99% (active) in experiment [6] (setting [8]); 89.5% (active) in experiment [6] (at 50.0 µM).

As for `COc1cccc2c1S(=O)(=O)C(c1ccccc1)=CC2=O`, the growth inhibition in experiment [1] (setting [7]) was 45%; in experiment [1] (setting [8]), 99% (active); in experiment [1] (at 50.0 µM), 99.5% (active); in experiment [2] (setting [7]), 48%; in experiment [2] (setting [8]), 99% (active); in experiment [2] (at 50.0 µM) it was 99.2% (active). The growth inhibition in experiment [3] (setting [7]) was 55%; in experiment [3] (setting [8]), 99% (active); in experiment [3] (at 50.0 µM), 99.4% (active); in experiment [4] (setting [7]), 12%; in experiment [4] (setting [8]), 98% (active); in experiment [4] (at 50.0 µM) it was 98.7% (active). For the same molecule, the growth inhibition is 58% in experiment [5] (setting [7]); 97% (active) in experiment [5] (setting [8]); 99.7% (active) in experiment [5] (at 50.0 µM); 69% in experiment [6] (setting [7]); 99% (active) in experiment [6] (setting [8]); 99.5% (active) in experiment [6] (at 50.0 µM).

`CN(C)c1ncnc2c1ncn2C`: the growth inhibition in experiment [1] (setting [7]) is 29%; in experiment [1] (setting [8]), 61%; in experiment [1] (at 50.0 µM), 70.8% (active); in experiment [2] (setting [7]), 15%; in experiment [2] (setting [8]), 81% (active); in experiment [2] (at 50.0 µM) it was 61.4%. Also, the growth inhibition in experiment [3] (setting [7]) is 16%; in experiment [3] (setting [8]), 53%; in experiment [3] (at 50.0 µM) it was 59.1%; in experiment [4] (setting [7]), -1%; in experiment [4] (setting [8]), 38%; in experiment [4] (at 50.0 µM), 17.4%. Also, the growth inhibition in experiment [5] (setting [7]) was 20%; in experiment [5] (setting [8]), 98% (active); in experiment [5] (at 50.0 µM), 38.7%; in experiment [6] (setting [7]), 26%; in experiment [6] (setting [8]) it was 72% (active); in experiment [6] (at 50.0 µM) it was 61.4%.
